# From PubChem BioAssay
# USP28 inh – inhibitors of human USP28 deubiquitinase. purified USP28, Ub-rhodamine cleavage fluorescence, 30 min. inhibition, % at 25 µM. 47,000 tested, 3% active. AID 1645857, 2021
# USP17 inh – inhibitors of human USP17 deubiquitinase; Ubiquitin carboxyl-terminal hydrolase 17-like protein 5 (Homo sapiens), A8MUK1; purified USP17, Ub-rhodamine cleavage fluorescence, 3 h; inhibition, % at 50 µM; 47,000 tested, 6.5% active; AID 1645855, 2021
# Target sequence (A8MUK1 whole entry, looked up): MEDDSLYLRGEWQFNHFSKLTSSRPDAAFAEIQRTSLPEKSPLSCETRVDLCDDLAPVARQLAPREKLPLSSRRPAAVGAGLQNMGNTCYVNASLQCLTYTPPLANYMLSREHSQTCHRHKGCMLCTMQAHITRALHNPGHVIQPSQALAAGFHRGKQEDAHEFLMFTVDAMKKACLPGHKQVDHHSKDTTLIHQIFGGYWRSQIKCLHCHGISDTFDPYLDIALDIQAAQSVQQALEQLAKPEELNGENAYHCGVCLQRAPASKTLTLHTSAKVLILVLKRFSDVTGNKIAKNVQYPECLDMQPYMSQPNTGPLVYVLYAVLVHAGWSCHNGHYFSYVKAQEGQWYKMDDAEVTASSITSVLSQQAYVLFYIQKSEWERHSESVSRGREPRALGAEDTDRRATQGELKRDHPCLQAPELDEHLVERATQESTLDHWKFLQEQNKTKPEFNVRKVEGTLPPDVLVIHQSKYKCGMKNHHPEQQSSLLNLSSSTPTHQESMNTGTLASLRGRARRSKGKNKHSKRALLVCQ
# USP30 block – inhibitors of human USP30 deubiquitinase; AID 1645860, 2021; Ubiquitin carboxyl-terminal hydrolase 30 (Homo sapiens), Q70CQ3; purified USP30, Ub-rhodamine cleavage fluorescence; 47,000 tested, 5.3% active; inhibition, % at 25 µM
# Active calls of the source: *; . = no result given. Rows were chosen to be rich in hits. Some 11% of all compounds tested hit in one or more screens of this group. Rule as the data show it: active = inhibition above about 30%; inactive = the rest.
SMILES,USP28 inh,USP17 inh,USP30 block
O=C(Nc1ccc2c(c1)OCCO2)Nc1ccc2nc3n(c(=O)c2c1)CCCC3,68*,32*,4
CCn1cc(-c2ccccc2)cc1C(=O)N1CCN(C)CC1,-2,0,-4
COCCn1nnc2cc(S(=O)(=O)N3CCCC(C(=O)N4CCOCC4)C3)ccc21 (centres undefined),5,3,5
COc1ccc(NC(=O)c2nnc(C(=O)NCCN3CCCCCC3)s2)cc1,30,46*,52*
c1ccc(Cn2cc(-c3noc(-c4cccnc4)n3)nn2)cc1,-3,7,17
CCOc1ccc(NC(=O)Cn2c(-c3ccccc3)cc(C(C)=O)c2C)cc1,11,.,37*
Cn1cccc1C(=O)N1CCC2(CCN2Cc2ccc(F)cc2)C1 (centres undefined),15,0,24
COc1ccc(-c2cn(-c3ccc(C)cc3)c(=O)n2CC(=O)Nc2cccc(F)c2)cc1,-56,-130,-275
CC(=O)N1[C@@H](CNC(=O)c2ccnn2C)C[C@@]2(C)[C@@H](O)CCCC[C@@H]12,6,6,14
Cc1ccc(N2CCN(S(=O)(=O)c3c(C)[nH]c(C)c3-c3nnc(C)o3)CC2)cc1,-11,-21,-46
COCCn1cnc2c1c(=O)n(CC(=O)NCCc1ccc(Cl)cc1)c(=O)n2Cc1ccccc1,4,8,-6
COc1ccccc1-c1nc(-c2nnn(-c3ccccc3)c2-c2ccncc2)no1,9,29,16
C[C@]12C(=O)N(C3CCCC3)CC(=O)N1CC(c1ccccc1Cl)c1c2[nH]c2ccccc12 (some centres undefined),3,0,0
Cc1ccccc1S(=O)(=O)N=C(Nc1ccccn1)c1ccccc1,2,11,22
Cc1cccc(OCC(=O)Nc2ccc3c(c2)CCC(=O)N3Cc2ccccc2)c1,15,16,31*
COc1ccc(CNC(=O)Cc2c(C)n[nH]c2C)c(OC)c1,-6,-3,-3
O=C(COC(=O)c1ccc2[nH]c3c(c2c1)CCCC3)Nc1ccc2c(c1)OCO2,19,66*,42*
COc1ccc(CC(=O)Nc2ccc3nc(N4CCOCC4)cc(C)c3c2)cc1,22,53*,38*
Cc1ccc(NC(=O)Cn2cc(S(=O)(=O)N3CCCCC3)ccc2=O)cc1,20,12,44*
O=C(Cc1ccc(F)cc1)N1CCN(c2nc3ccccc3s2)CC1,3,0,18
O=C(NCCN1CCN(C(=O)c2c(F)cccc2F)CC1)C(=O)Nc1ccc(F)cc1,0,-1,8
COc1ccccc1NS(=O)(=O)c1cccc(NS(=O)(=O)c2cc(/C=C/C(=O)O)cc(OC)c2OC)c1,11,-1,12
COc1c(O)cc(O)c(C(=O)O)c1C(O)C(C)=O (centres undefined),1,-14,-88
Cc1ccc(C(=O)N2C[C@@H](O)[C@H](N3CCc4ccccc4C3)C2)cn1,-3,-6,-20
O=C(c1ccc(Cn2c(=O)[nH]c3ccccc3c2=O)cc1)N1CCN(Cc2ccc3c(c2)OCO3)CC1,18,33*,25
SMILES,USP28 inh,USP17 inh,USP30 block
O=C(COc1ccccc1[N+](=O)[O-])Nc1cccc(-c2nc3ccccc3[nH]2)c1,-1,-51,15
O=C(CN1C(=O)CC(c2ccccc2)=Nc2ccccc21)NCc1ccccc1Cl,-8,3,2
CCc1cc2c(=O)[nH]c(Cc3ccc(OC)cc3)nc2s1,11,58*,40*
O=C(Nc1cccn2cnnc12)c1cccc(C(F)(F)F)c1,-8,-15,-33
Cc1nc2ncc3c(n2n1)CC(c1ccccc1)CC3=O (centres undefined),-22,-17,-17
CCN1C(=O)C(C)(C)COc2ccc(NS(=O)(=O)c3ccccc3F)cc21,-12,2,-25
CCOC(=O)c1cnc(Nc2ccc(F)c(Cl)c2)c2ccccc12,7,44*,18
CCC(=O)Nc1cccnc1-c1ccc(C(=O)NCc2ccc(OC)cc2)cc1,0,-7,-10
Cc1c(NC(=O)COc2ccc(C3CCCCC3)cc2)cccc1-c1nc2ncccc2o1,7,43*,22
O=C(Nc1ccccc1F)c1oc(=O)c2ccccc2c1-c1ccccc1,-20,-10,-4
O=C(Cn1c(=O)c2sccc2n(Cc2ccc([N+](=O)[O-])cc2)c1=O)NCCc1ccccc1,16,26,50*
CCc1ccccc1N1CC(c2nnc(NC(=O)CCc3ccccc3)s2)CC1=O (centres undefined),-5,30*,-7
COc1ccc2cc(C(=O)NCc3ccccn3)[nH]c2c1,-6,-5,-22
Cc1ccc(NC(=O)C2=NOC3(CCNC3)C2)cc1 (centres undefined),12,3,23
O=C(Nc1ccc(Br)cc1F)c1cc(S(=O)(=O)NCCc2ccccc2)ccc1F,3,5,36*
Cn1nc(C2CCCN(S(=O)(=O)c3ccccc3)C2)c2nccnc21 (centres undefined),1,0,6
Cc1ccc(OCC(=O)Nc2ccc3c(c2)CN(C(=O)c2ccco2)CC3)cc1,50*,51*,43*
Cc1ccc(-n2c(SCc3ccc(C#N)cc3)nnc2-c2ccccn2)cc1,18,21,38*
COc1ccc(CCn2cnc3c4ccccc4n(C)c3c2=O)cc1,6,12,19
COc1ccc(-c2cc(C(C)=O)c(C)n2CCC(=O)Nc2ccc(OC)cc2OC)cc1,0,33*,81*
O=C(Nc1ccc(Cl)cc1)C1Cn2ccnc2C2(CCN(c3ncccn3)CC2)O1 (centres undefined),-20,-23,-86
COc1ccc(C)cc1NC(=O)C(OC(=O)c1cc(S(=O)(=O)N2CCOCC2)ccc1C)c1ccccc1 (centres undefined),-12,-20,-22
Cc1ccc(N2CCC3(CC2)CC(NC(C)(C)C)CO3)nn1 (centres undefined),-7,-11,-26
CN1C(=O)c2cccnc2Sc2cc(NC(=O)COc3ccccc3)ccc21,.,28,.
CN(CCCN1C(=O)C2C(C(=O)Nc3ccc(Cl)cc3)C3C=CC2(O3)C1C(=O)NC1CCCCC1)Cc1ccccc1 (centres undefined),-6,-4,1
SMILES,USP28 inh,USP17 inh,USP30 block
Cc1ccc(-c2nn(-c3ccccc3)cc2COC(=O)c2ccc(S(=O)(=O)N(C)C)cc2)cc1C,-5,-6,-7
O=C(CC1CCN(C(=O)Nc2ccccc2)CC1)N1CCOCC1,6,6,9
CCN1CCN(C2(CNC(=O)c3ccccc3)CCCCC2)CC1,0,0,0
CC(C(=O)Nc1cccc2ccccc12)(C(F)(F)F)C(F)(F)F,0,6,-17
O=C(c1cn(-c2cccc(Cl)c2)nn1)N1CCSCC1,-6,-2,-4
O=C(NCCc1ccccc1)c1ccc2c(=O)n(CCC3=CCCCC3)c(=O)[nH]c2c1,0,-9,0
COc1ccc(N2CCN(C(=O)CCCCCn3c(=O)[nH]c4ccccc4c3=O)CC2)cc1,9,8,23
